Reference: the supplement of paper PMC10849652
Of roughly 8,800 targets only a part is listed; those with a hit were picked by preference. About 0.5% of all pairs of compound and target were hits.

Tests used:
Assay in all cases: log2 fold change, soluble protein after heating vs DMSO (PISA); higher = thermal stabilisation; K562 lysate, 10 uM; active = over 0.2 and 3.5 SD of the protein, either way, in both replicates (recomputed)
erlotinib = compound: C#Cc1cccc(Nc2ncnc3cc(OCCOC)c(OCCOC)cc23)c1 [erlotinib]
Summary of the method: (§1)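 The values are log-two fold changes in thermal stability compared with solvent controls and come from duplicates. They were obtained by TMTpro 16plex LC-MS/MS, with channel sums equalised, on the supernatant after 21,000xg for 90 min. That supernatant came from crude K562 extract at 1 mg/mL protein treated with 10 μM compound for 30 min, heated for 3 min across 48°C-58°C, pooled and brought to 0.5% NP-40 at 4°C.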

[1] = compound: C/C(=N\NC(=O)C1=CC(=CC=C1)S(=O)(=O)N2CCOCC2)/C3=C(C=CC(=C3)Cl)O
Summary of the method: as §1

[2] = compound: C1=CC(=CC=C1C2=NC3=C(N2)C=C(C=C3)C(=O)N)OC4=CC=C(C=C4)Cl
Summary of the method: as §1

[3] = compound: C1=CC2=C(C=CC(=C2)/C=C\3/C(=O)NC(=NCC4=CC=CS4)S3)N=C1
Summary of the method: as §1

[4] = compound: C1=CC2=NC=CN=C2C=C1/C=C/3\C(=O)NC(=O)S3
Summary of the method: as §1

[5] = compound: C1=CC=C(C=C1)C2=NC(=C(N2)C3=CC=NC=C3)C4=CC(=C(C=C4)Cl)O
Summary of the method: as §1

[6] = compound: C1=CC=C2C(=C1)C3=NNC4=CC=CC(=C43)C2=O
Summary of the method: as §1

[7] = compound: C1CCN(C1)C(=O)NC2=CC=CC(=C2)NC3=NC=C(C(=N3)NCCC4=CN=CN4)Br
Summary of the method: as §1

[8] = compound: C1CN(CCC1(CC2=CC=C(C=C2)Cl)N)C3=NC=NC4=C3C=CN4
Summary of the method: as §1

IRAK-1-4 Inhibitor I = compound: C1COCCN1CCN2C3=CC=CC=C3N=C2NC(=O)C4=CC(=CC=C4)[N+](=O)[O-] [IRAK-1-4 Inhibitor I]
Summary of the method: as §1

ibrutinib = compound: C=CC(=O)N1CCC[C@@H](n2nc(-c3ccc(Oc4ccccc4)cc3)c3c(N)ncnc32)C1 [ibrutinib]
Summary of the method: as §1

[9] = compound: CC(=O)c1cnc2ccc(-c3cc(Cl)c(O)c(Cl)c3)nc2c1N[C@H]1CC[C@H](CN(C)C)CC1
Summary of the method: as §1

ralimetinib = compound: CC(C)(C)Cn1c(N)nc2ccc(-c3[nH]c(C(C)(C)C)nc3-c3ccc(F)cc3)nc21 [ralimetinib]
Summary of the method: as §1

[10] = compound: CC(C)(O)CC(=O)NCCn1ccc2ncnc(Nc3ccc(Oc4cccc(C(F)(F)F)c4)c(Cl)c3)c21
Summary of the method: as §1

[11] = compound: CC(C)C1=C2N=C(C=C(N2N=C1)NCC3=CC=CC=C3)NCCCCCCN
Summary of the method: as §1

[12] = compound: CC1=C(C(CC(=O)N1)C2=CC=C(C=C2)C(F)(F)F)C(=O)NC3=C(C=C4C(=C3)C=NN4)F
Summary of the method: as §1

[13] = compound: CC1=C(C2=C(C=C1)C(=O)C3=CC=CC=C3N2CCCN)C
Summary of the method: as §1

[14] = compound: CC1=C(C=C(C=C1)NC(=O)C2=CC(=CC=C2)C(C)(C)C#N)NC3=CC4=C(C=C3)N=CN(C4=O)C
Summary of the method: as §1

[15] = compound: CC1=C(C=C(C=C1)NC(=O)C2=CC(=CC=C2)N(C)C)NC(=O)C3=CC=C(C=C3)O
Summary of the method: as §1

[16] = compound: CC1=CC=C(C=C1)SC2=C3C=C(SC3=CN=C2)C(=O)N
Summary of the method: as §1

Measured: log2 fold change

SND1 (UniProt Q7KZF4)
Sequence of UniProt Q7KZF4 (Q7KZF4 whole entry, looked up): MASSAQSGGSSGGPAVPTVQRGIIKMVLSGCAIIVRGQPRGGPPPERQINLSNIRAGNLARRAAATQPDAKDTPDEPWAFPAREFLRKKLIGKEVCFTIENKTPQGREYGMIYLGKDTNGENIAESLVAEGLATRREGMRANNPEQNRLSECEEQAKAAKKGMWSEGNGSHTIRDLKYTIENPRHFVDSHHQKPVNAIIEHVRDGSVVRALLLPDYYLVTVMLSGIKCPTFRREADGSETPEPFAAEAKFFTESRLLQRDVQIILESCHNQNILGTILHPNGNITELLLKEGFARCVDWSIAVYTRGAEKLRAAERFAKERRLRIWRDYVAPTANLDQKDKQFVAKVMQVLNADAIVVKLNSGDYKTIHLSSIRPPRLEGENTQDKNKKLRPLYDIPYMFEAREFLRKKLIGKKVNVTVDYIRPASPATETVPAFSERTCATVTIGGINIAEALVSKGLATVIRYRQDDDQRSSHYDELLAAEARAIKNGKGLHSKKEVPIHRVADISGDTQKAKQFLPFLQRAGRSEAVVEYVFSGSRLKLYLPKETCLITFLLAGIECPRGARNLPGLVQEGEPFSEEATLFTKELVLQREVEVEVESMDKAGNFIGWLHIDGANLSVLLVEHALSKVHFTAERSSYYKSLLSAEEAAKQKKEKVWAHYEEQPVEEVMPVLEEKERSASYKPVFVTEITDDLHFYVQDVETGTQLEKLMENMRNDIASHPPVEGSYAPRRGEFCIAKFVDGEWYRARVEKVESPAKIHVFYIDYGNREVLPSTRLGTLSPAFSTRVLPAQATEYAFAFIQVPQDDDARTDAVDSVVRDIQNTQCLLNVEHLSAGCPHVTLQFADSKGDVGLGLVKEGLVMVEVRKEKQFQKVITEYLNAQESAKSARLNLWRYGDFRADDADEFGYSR
inactive: erlotinib 0.022 | [1] 0.042 | [2] -0.009 | [3] 0.007 | [4] 0.031 | [5] 0.017 | [6] -0.042 | [7] 0.005 | [8] -0.005 | IRAK-1-4 Inhibitor I -0.012 | ibrutinib 0.012 | [9] 0.004 | ralimetinib 0.03 | [10] 0.044 | [11] 0.027 | [12] 0.024 | [13] 0.015 | [14] 0.003 | [15] 0.038 | [16] 0.024

SPNS1 (UniProt Q9H2V7)
Sequence of UniProt Q9H2V7 (Q9H2V7 whole entry, looked up): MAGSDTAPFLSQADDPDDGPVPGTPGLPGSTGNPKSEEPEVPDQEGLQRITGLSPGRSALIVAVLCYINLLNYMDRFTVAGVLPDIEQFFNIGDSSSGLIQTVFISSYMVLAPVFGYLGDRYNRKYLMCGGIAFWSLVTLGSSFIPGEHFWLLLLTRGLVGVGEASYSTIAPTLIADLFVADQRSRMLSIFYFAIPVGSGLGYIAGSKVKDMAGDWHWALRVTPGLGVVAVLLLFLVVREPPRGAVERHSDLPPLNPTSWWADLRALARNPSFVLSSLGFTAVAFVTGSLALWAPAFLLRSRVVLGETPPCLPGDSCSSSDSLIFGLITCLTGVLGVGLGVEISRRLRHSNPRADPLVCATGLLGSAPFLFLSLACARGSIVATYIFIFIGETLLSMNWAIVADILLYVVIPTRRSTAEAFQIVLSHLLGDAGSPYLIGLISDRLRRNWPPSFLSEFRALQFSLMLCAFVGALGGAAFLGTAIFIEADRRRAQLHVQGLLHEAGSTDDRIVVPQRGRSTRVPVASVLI
inactive: erlotinib 0.015 | [1] -0.043 | [2] -0.02 | [3] 0.043 | [4] -0.031 | [5] 0.029 | [6] -0.063 | [7] 0 | [8] 0.044 | IRAK-1-4 Inhibitor I 0.032 | ibrutinib 0.02 | [9] -0.001 | ralimetinib 0.005 | [10] -0.009 | [11] 0.007 | [12] -0.009 | [13] -0.007 | [14] 0.047 | [15] -0.029 | [16] 0.012

SRSF2 (UniProt Q01130)
Sequence of UniProt Q01130 (Q01130 whole entry, looked up): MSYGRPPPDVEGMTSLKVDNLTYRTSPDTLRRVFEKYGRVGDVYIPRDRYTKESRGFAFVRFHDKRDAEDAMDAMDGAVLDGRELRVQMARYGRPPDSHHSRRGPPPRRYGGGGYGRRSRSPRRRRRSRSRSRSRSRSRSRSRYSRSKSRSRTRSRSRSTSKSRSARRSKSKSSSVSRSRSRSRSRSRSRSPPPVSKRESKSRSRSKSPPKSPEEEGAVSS
inactive: erlotinib 0.005 | [1] 0.041 | [2] 0.026 | [3] -0.038 | [4] -0.018 | [5] -0.017 | [6] -0.031 | [7] 0.023 | [8] -0.037 | IRAK-1-4 Inhibitor I 0.04 | ibrutinib 0.021 | [9] -0.009 | ralimetinib 0.034 | [10] -0.065 | [11] -0.013 | [12] -0.021 | [13] -0.015 | [14] 0.016 | [15] 0.028 | [16] -0.018

SMARCAD1 isoform 2 (UniProt Q9H4L7)
inactive: erlotinib 0 | [1] 0.022 | [2] -0.039 | [3] 0.023 | [4] -0.019 | [5] 0.041 | [6] -0.052 | [7] -0.051 | [8] 0.003 | IRAK-1-4 Inhibitor I -0.006 | ibrutinib 0.006 | [9] -0.021 | ralimetinib 0.022 | [10] -0.016 | [11] 0.007 | [12] 0.008 | [13] 0.012 | [14] 0.021 | [15] 0.014 | [16] -0.022

SMC3 (UniProt Q9UQE7)
inactive: erlotinib -0.01 | [1] 0.018 | [2] -0.004 | [3] 0.018 | [4] -0.013 | [5] 0.002 | [6] 0.023 | [7] -0.007 | [8] -0.016 | IRAK-1-4 Inhibitor I -0.009 | ibrutinib 0.002 | [9] -0.001 | ralimetinib -0.023 | [10] 0.003 | [11] -0.002 | [12] -0.004 | [13] 0.01 | [14] -0.014 | [15] 0.011 | [16] 0.01

TARBP1 (UniProt Q13395)
inactive: erlotinib 0.134 | [1] 0.047 | [2] -0.02 | [3] 0.051 | [4] -0.059 | [5] 0.044 | [6] -0.048 | [7] 0.007 | [8] 0.034 | IRAK-1-4 Inhibitor I 0.084 | ibrutinib -0.021 | [9] 0.036 | ralimetinib 0.162 | [10] 0.03 | [11] -0.051 | [12] -0.027 | [13] -0.077 | [14] 0.002 | [15] 0.035 | [16] -0.036

SLC7A5 (UniProt Q01650)
inactive: erlotinib 0.001 | [1] -0.009 | [2] -0.029 | [3] -0.015 | [4] 0.02 | [5] 0.007 | [6] -0.008 | [7] 0.019 | [8] -0.006 | IRAK-1-4 Inhibitor I 0.021 | ibrutinib -0.011 | [9] -0.01 | ralimetinib 0.018 | [10] -0.042 | [11] 0.036 | [12] -0.031 | [13] -0.003 | [14] 0.075 | [15] -0.043 | [16] 0

SLC25A25 isoform 3 (UniProt Q6KCM7)
Sequence of UniProt Q6KCM7 (Q6KCM7 whole entry, looked up): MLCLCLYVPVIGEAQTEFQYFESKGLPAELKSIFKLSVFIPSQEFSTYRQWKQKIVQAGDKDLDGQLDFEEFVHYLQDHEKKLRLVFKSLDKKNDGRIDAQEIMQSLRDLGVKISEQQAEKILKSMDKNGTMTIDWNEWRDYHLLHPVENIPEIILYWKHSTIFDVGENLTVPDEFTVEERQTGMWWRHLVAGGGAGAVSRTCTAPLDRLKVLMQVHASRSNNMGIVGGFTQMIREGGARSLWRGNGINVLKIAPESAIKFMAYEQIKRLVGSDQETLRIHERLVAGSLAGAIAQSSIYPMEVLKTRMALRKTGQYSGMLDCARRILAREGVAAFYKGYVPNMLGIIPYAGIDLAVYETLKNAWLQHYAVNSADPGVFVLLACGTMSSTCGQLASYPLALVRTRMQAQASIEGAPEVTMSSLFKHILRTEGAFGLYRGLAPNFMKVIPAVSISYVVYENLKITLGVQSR
inactive: erlotinib -0.029 | [1] 0.054 | [2] -0.038 | [3] 0.039 | [4] -0.003 | [5] -0.027 | [6] 0.01 | [7] 0.011 | [8] -0.026 | IRAK-1-4 Inhibitor I -0.041 | ibrutinib -0.015 | [9] -0.028 | ralimetinib 0.011 | [10] 0.021 | [11] 0.018 | [12] 0.022 | [13] -0.036 | [14] 0.017 | [15] -0.012 | [16] 0.034

SMG7 (UniProt Q92540)
inactive: erlotinib 0.007 | [1] -0.03 | [2] -0.022 | [3] -0.058 | [4] -0.066 | [5] -0.047 | [6] -0.032 | [7] -0.077 | [8] -0.01 | IRAK-1-4 Inhibitor I -0.011 | ibrutinib 0.019 | [9] 0.041 | ralimetinib -0.036 | [10] -0.13 | [11] 0.066 | [12] -0.02 | [13] -0.01 | [14] -0.281 | [15] 0.047 | [16] 0.03

TARDBP (UniProt Q13148)
Sequence of UniProt Q13148 (Q13148 whole entry, looked up): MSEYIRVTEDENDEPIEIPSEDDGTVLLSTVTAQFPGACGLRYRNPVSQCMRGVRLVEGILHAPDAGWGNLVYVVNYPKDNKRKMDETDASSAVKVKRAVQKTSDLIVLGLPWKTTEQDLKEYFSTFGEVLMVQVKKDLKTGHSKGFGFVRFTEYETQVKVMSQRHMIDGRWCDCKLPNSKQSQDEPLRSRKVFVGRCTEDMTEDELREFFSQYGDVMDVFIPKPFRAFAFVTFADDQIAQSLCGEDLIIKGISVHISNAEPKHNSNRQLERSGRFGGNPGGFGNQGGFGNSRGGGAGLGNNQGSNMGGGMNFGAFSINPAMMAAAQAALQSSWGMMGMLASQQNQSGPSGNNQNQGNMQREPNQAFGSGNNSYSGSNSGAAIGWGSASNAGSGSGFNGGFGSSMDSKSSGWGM
inactive: erlotinib -0.017 | [1] -0.092 | [2] 0.018 | [3] 0.004 | [4] 0.09 | [5] -0.133 | [6] -0.036 | [7] -0.065 | [8] 0.032 | IRAK-1-4 Inhibitor I 0.048 | ibrutinib -0.161 | [9] 0.052 | ralimetinib -0.004 | [10] -0.076 | [11] 0.015 | [12] 0.019 | [13] 0.068 | [14] -0.059 | [15] 0.01 | [16] 0.019

SNW1 (UniProt Q13573)
Sequence of UniProt Q13573 (Q13573 whole entry, looked up): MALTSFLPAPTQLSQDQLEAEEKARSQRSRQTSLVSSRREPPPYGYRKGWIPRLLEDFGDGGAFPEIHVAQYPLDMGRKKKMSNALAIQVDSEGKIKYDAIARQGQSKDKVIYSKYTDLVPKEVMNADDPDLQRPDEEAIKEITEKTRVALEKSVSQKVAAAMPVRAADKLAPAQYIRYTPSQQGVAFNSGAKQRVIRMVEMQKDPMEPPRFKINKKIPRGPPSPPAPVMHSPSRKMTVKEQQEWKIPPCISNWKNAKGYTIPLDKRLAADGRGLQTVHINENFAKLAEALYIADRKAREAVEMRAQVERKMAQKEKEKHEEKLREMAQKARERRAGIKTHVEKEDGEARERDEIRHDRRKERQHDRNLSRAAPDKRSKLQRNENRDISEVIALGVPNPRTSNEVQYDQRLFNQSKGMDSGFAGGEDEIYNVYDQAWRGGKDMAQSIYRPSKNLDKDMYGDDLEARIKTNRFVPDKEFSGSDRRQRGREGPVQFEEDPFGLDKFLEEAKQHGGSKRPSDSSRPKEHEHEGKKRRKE
inactive: erlotinib -0.038 | [1] -0.017 | [2] 0.026 | [3] -0.018 | [4] -0.033 | [5] -0.006 | [6] -0.004 | [7] 0.022 | [8] -0.021 | IRAK-1-4 Inhibitor I 0 | ibrutinib 0.01 | [9] 0.001 | ralimetinib -0.005 | [10] -0.007 | [11] 0.014 | [12] 0.007 | [13] -0.045 | [14] 0.016 | [15] -0.004 | [16] 0.015

SLC26A6 (UniProt Q9BXS9)
Sequence of UniProt Q9BXS9 (Q9BXS9 whole entry, looked up): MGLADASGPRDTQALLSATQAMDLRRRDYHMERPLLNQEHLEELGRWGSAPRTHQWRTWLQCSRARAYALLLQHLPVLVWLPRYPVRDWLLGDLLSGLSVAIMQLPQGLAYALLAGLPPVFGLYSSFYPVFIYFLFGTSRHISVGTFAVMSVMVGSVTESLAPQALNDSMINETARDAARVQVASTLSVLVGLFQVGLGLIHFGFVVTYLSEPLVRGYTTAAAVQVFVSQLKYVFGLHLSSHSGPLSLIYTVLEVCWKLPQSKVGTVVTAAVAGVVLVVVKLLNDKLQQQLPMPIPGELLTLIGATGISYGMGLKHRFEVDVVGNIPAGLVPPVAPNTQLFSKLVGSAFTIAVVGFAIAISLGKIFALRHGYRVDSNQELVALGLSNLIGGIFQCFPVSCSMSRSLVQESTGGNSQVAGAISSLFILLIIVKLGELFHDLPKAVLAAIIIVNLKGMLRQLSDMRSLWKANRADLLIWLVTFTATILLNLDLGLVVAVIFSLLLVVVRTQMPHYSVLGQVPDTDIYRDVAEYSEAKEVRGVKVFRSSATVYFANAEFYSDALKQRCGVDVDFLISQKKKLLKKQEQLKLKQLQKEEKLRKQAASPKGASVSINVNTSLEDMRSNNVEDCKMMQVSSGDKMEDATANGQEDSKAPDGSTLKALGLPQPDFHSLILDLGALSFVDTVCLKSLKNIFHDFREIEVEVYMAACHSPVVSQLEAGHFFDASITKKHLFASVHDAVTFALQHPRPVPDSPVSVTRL
inactive: erlotinib -0.04 | [1] -0.117 | [2] 0.024 | [3] -0.018 | [4] -0.044 | [5] 0.032 | [6] -0.114 | [7] -0.13 | [8] 0.087 | IRAK-1-4 Inhibitor I -0.062 | ibrutinib -0.242 | [9] 0.018 | ralimetinib 0.019 | [10] -0.056 | [11] -0.05 | [12] -0.157 | [13] -0.022 | [14] 0.017 | [15] 0.033 | [16] -0.056

SRSF7 (UniProt Q16629)
inactive: erlotinib 0.019 | [1] -0.068 | [2] -0.043 | [3] 0.002 | [4] -0.066 | [5] -0.02 | [6] -0.016 | [7] 0.032 | [8] 0.008 | IRAK-1-4 Inhibitor I -0.03 | ibrutinib -0.114 | [9] -0.071 | ralimetinib 0.074 | [10] -0.004 | [11] 0 | [12] -0.005 | [13] -0.023 | [14] -0.037 | [15] 0.02 | [16] -0.079

SLC20A1 (UniProt Q8WUM9)
Sequence of UniProt Q8WUM9 (Q8WUM9 whole entry, looked up): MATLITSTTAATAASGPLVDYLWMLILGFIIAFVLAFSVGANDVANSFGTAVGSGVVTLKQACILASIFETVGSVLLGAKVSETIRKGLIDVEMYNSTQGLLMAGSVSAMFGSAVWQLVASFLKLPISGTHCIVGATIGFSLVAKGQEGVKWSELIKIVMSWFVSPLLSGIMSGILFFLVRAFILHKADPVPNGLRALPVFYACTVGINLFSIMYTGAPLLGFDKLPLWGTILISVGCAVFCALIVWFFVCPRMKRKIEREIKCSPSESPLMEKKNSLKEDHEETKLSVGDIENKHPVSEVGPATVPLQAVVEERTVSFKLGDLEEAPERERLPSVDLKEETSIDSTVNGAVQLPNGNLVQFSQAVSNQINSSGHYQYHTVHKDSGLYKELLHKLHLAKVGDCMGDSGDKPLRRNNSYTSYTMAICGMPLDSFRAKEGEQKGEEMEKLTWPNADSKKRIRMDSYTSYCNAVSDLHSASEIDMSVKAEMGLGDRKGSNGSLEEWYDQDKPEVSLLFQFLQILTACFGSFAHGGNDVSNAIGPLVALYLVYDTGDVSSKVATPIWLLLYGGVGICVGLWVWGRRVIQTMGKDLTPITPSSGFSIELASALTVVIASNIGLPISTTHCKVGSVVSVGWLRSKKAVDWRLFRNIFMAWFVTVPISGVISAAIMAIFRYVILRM
inactive: erlotinib 0.032 | [1] 0.059 | [2] 0.089 | [3] -0.097 | [4] 0.005 | [5] 0.02 | [6] 0.085 | [7] 0.069 | [8] 0.214 | IRAK-1-4 Inhibitor I 0.05 | ibrutinib 0.022 | [9] -0.028 | ralimetinib -0.013 | [10] -0.08 | [11] 0.05 | [12] 0.072 | [13] -0.015 | [14] 0.027 | [15] 0.002 | [16] -0.054

SH3BGRL2 (UniProt Q9UJC5)
Sequence of UniProt Q9UJC5 (Q9UJC5 whole entry, looked up): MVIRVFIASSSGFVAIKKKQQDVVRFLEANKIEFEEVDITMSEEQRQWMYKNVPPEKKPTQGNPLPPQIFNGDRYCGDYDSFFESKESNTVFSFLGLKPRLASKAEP
inactive: erlotinib 0.007 | [1] -0.109 | [2] 0.035 | [3] 0.045 | [4] -0.049 | [5] 0.01 | [6] 0.018 | [7] -0.087 | [8] 0.034 | IRAK-1-4 Inhibitor I 0.007 | ibrutinib -0.014 | [9] 0.027 | ralimetinib 0.006 | [10] -0.014 | [11] 0.035 | [12] 0.03 | [13] -0.004 | [14] 0.036 | [15] -0.072 | [16] 0.053

SKA2 (UniProt Q8WVK7)
Sequence of UniProt Q8WVK7 (Q8WVK7 whole entry, looked up): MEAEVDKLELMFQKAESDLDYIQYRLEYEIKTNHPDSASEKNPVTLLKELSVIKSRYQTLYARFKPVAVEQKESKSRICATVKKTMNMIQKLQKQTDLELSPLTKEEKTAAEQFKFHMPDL
inactive: erlotinib -0.006 | [1] -0.058 | [2] 0.014 | [3] -0.011 | [4] -0.042 | [5] 0.001 | [6] -0.081 | [7] -0.006 | [8] -0.019 | IRAK-1-4 Inhibitor I -0.056 | ibrutinib 0.037 | [9] 0.004 | ralimetinib 0.016 | [10] -0.003 | [11] 0.014 | [12] -0.004 | [13] 0.032 | [14] -0.099 | [15] -0.011 | [16] -0.03
